Drawing on PubChem BioAssay (EPA / NIEHS), this text covers outcome and AC50 for 28 compounds.

Where “and” joins values, the source holds several entries; their conditions need not be identical. Equal values may be shown once. Where a structure was tested more than once in an assay, its records may differ in their call. Calls of active or inactive are those of the source. Rule for the calls: active = hit-call score of the fitted dose curve at least 0.9, where 1 is the maximum; inactive = score below 0.9.

This test can be described thus: CCTE_Mundy_HCI_Cortical_NOG_NeuriteLength: CCTE's Neurite Outgrowth Assay in rat cortical cells for Neurite Length, Mundy Lab (AID 2284213).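 For AC50: neurites imaged about 48 to 50 h after chemical exposure began.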 As for the experimental part:
CCTE_Mundy_HCI_Cortical_NOG is a multiplexed, cell-based-readout assay that uses rat primary cortical cells with measurements taken at 50.33 hours after chemical dosing in a microplate: 96-well plate.CCTE_Mundy_HCI_Cortical_NOG_NeuriteLength is one of four components of the CCTE_Mundy_HCI_Cortical_NOG assay. It measures neurite outgrowth related to the neurite length using High Content Imaging of fluorescently labelled markers.[…] Using a type of morphology reporter, loss -of-signal activity can be used to understand developmental effects.
Exposure starts 2 hours post-plating by adding 10 ul of the working solution to 90 ul of media in the wells for a 1/10 dilution. Forty-eight hours after chemical treatment cells are fixed by direct addition of 100 ul of warm (37C) Dulbecco's phosphate buffered saline (DPBS) fixative solution containing 8% paraformaldehyde, 8% sucrose, and 0.1% of 3 mg/ml Hoechst 33342 into each well. Primary antibodies are prepared by dilution in Immunocytochemical Staining Buffer (ISB), 10X Dulbecco's PBS, 0.1% Saponin, 5% Bovine Serum Albumin, 0.5% NaN3 (Sodium Azide) and betaIII-tubulin (rabbit anti-betaIII-tubulin, 1:800) followed by Alexa Fluor-488 secondary (1:500) to label neuronal cell bodies and neurites. A Cellomics ArrayScan VTi HCS Reader is used for automated image acquisition and analysis of neurite outgrowth.
Consider `CCOP(=O)(OCC)Oc1cc(C)nc(C(C)C)n1`, for which the outcome was inactive. In the case of `CC1=NNC(=O)N(/N=C/c2cccnc2)C1`, the outcome was inactive.

In the case of `CCOP(=S)(OCC)Oc1ccc([N+](=O)[O-])cc1`, the compound was called inactive. Consider `CC[C@H](C)[C@H]1O[C@]2(C=C[C@@H]1C)C[C@@H]1C[C@@H](C/C=C(\C)[C@@H](O[C@H]3C[C@H](OC)[C@@H](O[C@H]4C[C@H](OC)[C@@H](NC)[C@H](C)O4)[C@H](C)O3)[C@@H](C)/C=C/C=C3\CO[C@@H]4[C@H](O)C(C)=C[C@@H](C(=O)O1)[C@]34O)O2`, for which the AC50 (commonly the concentration giving half of the maximal activity seen) is 1.24 µM (active) and 1.58 µM (active). As for `CCCSP(=O)(OCC)SCCC`, the compound was called inactive.

For the compound `CCOP(=S)(Oc1cnc(C(C)(C)C)nc1)OC(C)C` (centres undefined), the outcome was inactive and the AC50 is 26.1 µM (active). On to `CCCSP(=O)(OCC)Oc1ccc(Br)cc1Cl` (centres undefined), for which the compound was classed as inactive.

In the case of `CCOC(=O)CC(SP(=O)(OC)OC)C(=O)OCC` (centres undefined), the compound was called inactive.

For the compound `CCOP(=S)(OCC)Oc1ccc2c(C)c(Cl)c(=O)oc2c1`, the AC50 was 84.7 µM (active). With `CON=C(C(=O)OC)c1ccccc1CON=C(C)c1cccc(C(F)(F)F)c1`, the half-maximal activity concentration (AC50) was 1.14 µM (active). Regarding `C=C(C)[C@H]1Cc2c(ccc3c2O[C@@H]2COc4cc(OC)c(OC)cc4[C@@H]2C3=O)O1`, the AC50 was 0.0253 µM (active). For `CCOP(=O)(NC(C)C)Oc1ccc(SC)c(C)c1` (centres undefined), the compound was classed as inactive. In the case of `CC(=NC#N)N(C)Cc1ccc(Cl)nc1`, the compound was classed as inactive. The same measure, in the same setting: next, `COP(=O)(NC(C)=O)SC` (centres undefined): “inactive”; `C[N+]1(C)CCCCC1`: “inactive”. For `COP(=O)(OC)OC(Br)C(Cl)(Cl)Br` (centres undefined), the AC50 was 29.4 µM (active) and 20.6 µM (active).

Take `CCOP(=S)(OCC)SCCSCC`: the outcome was inactive. On to `O=[N+]([O-])c1cc(C(F)(F)F)c(Cl)c([N+](=O)[O-])c1Nc1ncc(C(F)(F)F)cc1Cl`, for which the concentration at half-maximal activity (AC50) was 0.8 µM (active).

On to `CCCCSP(=O)(SCCCC)SCCCC`, for which the AC50 is 86.1 µM (active) and 75.3 µM (active). With `CN(C)[C@@H]1C(=O)C(C(N)=O)=C(O)[C@@]2(O)C(=O)C3=C(O)c4c(O)cccc4[C@@](C)(O)[C@H]3[C@H](O)[C@@H]12`, the compound was classed as inactive.

As to `S=C1NCCN1`, the call was inactive.

`CCOP(=O)(SC(C)CC)N1CCSC1=O` (centres undefined): the compound was classed as inactive. In the case of `CCOP(=S)(OCC)Oc1cc(C)nc(C(C)C)n1`, the call was inactive. On to `CC(C)N(C(=O)SCC(Cl)=C(Cl)Cl)C(C)C`, for which the result was inactive.

Consider `CCOP(=S)(OCC)OC(Cl)C(Cl)(Cl)Cl` (centres undefined), for which the half-maximal activity concentration (AC50) is 66.9 µM (active) and 32.2 µM (active). Turning to `COP(=O)(OC)C(O)C(Cl)(Cl)Cl` (centres undefined), the call was inactive. On the same count and under the same terms, next, `CSC1=N[C@@](C)(c2ccccc2)C(=O)N1Nc1ccccc1`: “inactive”; `CN1COCN(Cc2cnc(Cl)s2)C1=N[N+](=O)[O-]`: “inactive”.
